# In PubChem BioAssay (Tox21):
# Results filed as inconclusive are left out. Calls of active or inactive are those of the source. The call rests on the fitted dose curve; in most records, active means well fitted activation curve with a large enough effect in the repeat runs; inconclusive means weak or mixed curves; inactive means flat fitted curve, though single readings scatter.
# Assay: A CellTox Green Cytotoxicity Assay to monitor cytotoxicity in HepG2 cells - 24 hour (AID 1224878); further: nearly all actives have a fitted effect of over 45% in size
# Settings: CellTox Green fluorescence; series mostly up to 76.8 µM; cytotoxicity: at the top concentration
# Excerpt: National Center for Advancing Translational Sciences [NCATS]
# NIH Chemical Genomics Center [NCGC]
# U.S. Environmental Protection Agency [EPA]
# National Institutes of Environmental Health Sciences [NIEHS]
# National Toxicology Program [NTP]
# Cell-based models are critical for drug discovery. Determining the natural cytotoxic effects resulting from test compounds is an essential research activity. A CellTox Green Cytotoxicity Assay to monitor cytotoxicity in real time of continues cell culture during 40 hours of the compound treatment was used to screen Tox21 10K library compounds in HepG2 cells. CellTox Green Cytotoxicity Assay is a nonlytic, homogeneous, biofluorescent method to measure cytotoxicity in cell culture after experimental manipulation. The assay system uses a proprietary asymmetric cyanine dye that is excluded from viable cells but preferentially stains the dead cell's DNA. […] Viable cells produce no appreciable increases in fluorescence. Therefore, the fluorescence signal produced by the binding interaction with dead cell DNA is proportional to cytotoxicity.
# The mixture of HepG2 cell suspension and reagents were dispensed at 600cells/6 ul/well in 1536-well tissue culture treated black solid bottom plates using a Multidrop dispenser. After the assay plates were incubated at a 37 C/5% CO2 incubator for 5 hours, 23 nL of compounds dissolved in DMSO, positive and negative controls was transferred to the assay plate by a pintool work station. The plates were incubated at 37 C for 40 hours. The fluorescence intensity were measured at 0h, 8h, 16h, 24h, 32h and 40h time points using ViewLux plate reader during compound treatment.
# On the % scale 0 is the no-effect control and ±100 the full control effect.
row,Compound,cytotoxicity
1,CCOC(=O)C1CC(=O)C(=C(O)C2CC2)C(=O)C1 (stereo not given),8.95% (inactive)
2,CN(C)C(=O)NC1(c2ccccc2)CCN(CCC[C@]2(c3ccc(Cl)c(Cl)c3)CCCN(C(=O)c3ccccc3)C2)CC1,19.6% [at 15.8 µM] (inactive)
3,CS(=O)(=O)c1ccc([C@@H](O)[C@@H](CF)NC(=O)C(Cl)Cl)cc1,9.22% [at 35.3 µM] (inactive)
4,O=[N+]([O-])c1nccn1CO[C@@H](CO)[C@H](O)CO,-12.7% [at 35.3 µM] (inactive)
5,CC(C)C1=CC2=CC[C@@H]3[C@](C)(CCC[C@@]3(C)C(=O)O)[C@H]2CC1,16.1% (inactive)
6,CC(Oc1c(Cl)cccc1Cl)C1=NCCN1 (stereo not given),-9.06% [at 35.3 µM] (inactive)
7,CCc1nnc(NS(=O)(=O)c2ccc(N)cc2)s1,4.19% [at 35.3 µM] (inactive)
8,C=CCc1cc(OC)c(O)c(C(=O)NCCO)c1,-15.2% [at 35.3 µM] (inactive)
9,CC(=O)OC1C2(C)CCC(C2)C1(C)C (stereo not given),-15.1% (inactive)
10,CC1=C(O)C(=O)OC1C (stereo not given),-13.4% (inactive)
11,Nc1ccc2ccccc2c1S(=O)(=O)O,5.28% (inactive)
12,NCCC(O)(P(=O)(O)O)P(=O)(O)O,-14.3% [at 35.3 µM] (inactive)
13,NC/C=C/C(=O)O,-8% [at 35.3 µM] (inactive)
14,CCCCC(=O)O[C@]1(C(=O)CO)[C@H](C)C[C@H]2[C@@H]3CCC4=CC(=O)C=C[C@]4(C)[C@@]3(F)[C@@H](O)C[C@@]21C,8.43% [at 35.3 µM] (inactive)
15,CCCOc1ccc2c(c1)CC[C@@H]1[C@@H]2CC[C@]2(C)C(OC)CC[C@@H]12 (stereo not given in full),-4.94% [at 35.3 µM] (inactive)
16,CCOC(=O)CS,-15.6% (inactive)
17,OCCN(CCO)c1ccccc1,-0.417% (inactive)
18,COC(C)CCO (stereo not given),-0.291% (inactive)
19,CC1(C)C(=O)N(Cl)C(=O)N1Br,0.166% (inactive)
20,CCC(=O)O[C@]1(C(=O)SCF)[C@H](C)C[C@H]2[C@@H]3C[C@H](F)C4=CC(=O)C=C[C@]4(C)[C@@]3(F)[C@@H](O)C[C@@]21C,0.562% [at 35.3 µM] (inactive)

row,Compound,cytotoxicity
1,NC(=O)Cc1cccc(C(=O)c2ccccc2)c1N,-15.7% [at 35.3 µM] (inactive)
2,C[C@@H]1CN(c2c(F)c(F)c3c(=O)c(C(=O)O)cn(C4CC4)c3c2F)C[C@H](C)N1,-13.2% [at 15.8 µM] (inactive)
3,CCc1cc(Cl)c(OC)c(C(=O)NC[C@@H]2CCCN2CC)c1O,2.98% [at 35.3 µM] (inactive)
4,CCN(O)CC,3.72% (inactive)
5,CCCC(CCC)(C(=O)OCC)C(=O)OCC,-5.5% [at 35.3 µM] (inactive)
6,NNS(=O)(=O)c1ccc(Oc2ccc(S(=O)(=O)NN)cc2)cc1,7.72% (inactive)
7,Cc1ncc(CO)c(CN)c1O,-2.34% [at 35.3 µM] (inactive)
8,CC1(C)O[C@@H]2C[C@H]3[C@@H]4CCC5=CC(=O)CC[C@]5(C)[C@@]4(F)[C@@H](O)C[C@]3(C)[C@]2(C(=O)CCl)O1,-10.9% [at 35.3 µM] (inactive)
9,ICCc1ccccc1,1.87% (inactive)
10,O=C(O)c1cccc(Cl)c1Cl,-3.2% (inactive)
11,CCCS(=O)c1ccc2nc(NC(=O)OC)[nH]c2c1 (stereo not given),22.6% [at 35.3 µM] (inactive)
12,COc1cc(C)ccc1C(C)C,9.02% (inactive)
13,OCc1ccccc1O,0.624% [at 35.3 µM] (inactive)
14,CCOC(=O)c1cc(=O)c2c(OCC(COc3cccc4oc(C(=O)OCC)cc(=O)c34)OC(=O)[C@@H](N)CCCCN)cccc2o1,-13.8% [at 35.3 µM] (inactive)
15,CN1CCN(C2=Nc3cc(F)ccc3Cc3ccccc32)CC1,-5.49% [at 35.3 µM] (inactive)
16,CC(=O)N[C@@H](CC(C)C)C(=O)O,1.31% [at 35.3 µM] (inactive)
17,CCCCC(CC)COC(=O)COc1cc(Cl)c(Cl)cc1Cl (stereo not given),-4.34% (inactive)
18,OCC(CBr)(CBr)CBr,-4.2% (inactive)
19,CCCCNc1ccc(C(=O)OCCN(CC)CC)cc1,1.13% [at 35.3 µM] (inactive)
20,CC1(O)CSC(C)(O)CS1 (stereo not given),1.65% (inactive)
